# Measured values as given in PubChem BioAssay (NCI).
# About 79,000 compounds went through this panel and 15% of them were active in at least one assay; those are over-represented in the sample as a whole. A number with no mark means an inactive call. Calls of active or inactive are those of the source. No stated cut-off is given here; in the data, active means growth inhibition above about 70%; inactive means the rest.
# How the values were obtained:
# [1] = NCI Yeast Anticancer Drug Screen. Data for the mlh1 strain (AID 171);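 further: 0% = growth of vehicle-treated control cultures of the same strain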; conditions: S. cerevisiae mlh1 strain growth inhibition, active compounds read high
# Procedure, shortened: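 Growth of the mutant yeast strain after compound exposure, expressed as inhibition relative to vehicle-only controls.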
# [2] = NCI Yeast Anticancer Drug Screen. Data for the mlh1 rad18 strain (AID 175); conditions: S. cerevisiae mlh1 rad18 strain growth inhibition, active compounds read high
# Procedure, shortened: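 Read-out is yeast growth inhibition, calculated against vehicle-only controls. The compound was applied to a strain engineered with DNA damage repair alterations.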
# [3] = NCI Yeast Anticancer Drug Screen. Data for the rad18 strain (AID 177); conditions: S. cerevisiae rad18 mutant growth inhibition, active compounds read high
# Procedure, shortened: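 Growth of the mutant yeast strain after compound exposure, normalised to vehicle-only cultures.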
# [4] = NCI Yeast Anticancer Drug Screen. Data for the wt1 strain (AID 149);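 further: 0% = growth of vehicle-treated wt1 cultures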; conditions: S. cerevisiae wt1 strain (SPY 50644) growth inhibition, active compounds read high
# Procedure, shortened: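 Measured: growth of wt1 yeast under compound versus vehicle treatment, reported as inhibition.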
# [5] = NCI Yeast Anticancer Drug Screen. Data for the rad50EPP+ strain (AID 151);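 further: 0% = growth of vehicle-treated control cultures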; conditions: S. cerevisiae rad50 mutant strain, active compounds read high
# Procedure, shortened: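 Compounds were applied to the rad50EPP+ yeast strain, which bears a defined DNA repair alteration, and growth inhibition was determined relative to vehicle-treated cultures.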
# [6] = NCI Yeast Anticancer Drug Screen. Data for the mgt1 strain (AID 153); conditions: S. cerevisiae mgt1 mutant growth inhibition, active compounds read high
# Procedure, shortened: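 Strain: mgt1 yeast, one of a set carrying defined DNA damage repair or cell cycle control alterations. Compound-treated growth compared with vehicle.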
# [7] = NCI Yeast Anticancer Drug Screen. Data for the rad50 strain (AID 155);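 further: 0% = growth of vehicle-only cultures of the same strain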; conditions: S. cerevisiae rad50 strain growth inhibition, active compounds read high
# Procedure, shortened: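 Growth of the mutant yeast was measured after compound exposure and referenced to vehicle-treated cultures.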
# [8] = NCI Yeast Anticancer Drug Screen. Data for the mec2-1 strain (AID 157); conditions: S. cerevisiae mec2-1 strain, active compounds read high
# Procedure, shortened: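 Strain: mec2-1 (DNA repair/cell cycle alteration). Compound exposure, then growth measured; inhibition expressed relative to vehicle.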
# [9] = NCI Yeast Anticancer Drug Screen. Data for the rad14 strain (AID 159);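 further: 0% = growth of vehicle-treated control cultures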; conditions: S. cerevisiae rad14 strain growth inhibition, active compounds read high
# Procedure, shortened: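 Here, inhibition of yeast growth was measured after compound exposure, using a strain with a genetic defect in DNA damage repair and vehicle-treated cultures as the reference.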
# [10] = NCI Yeast Anticancer Drug Screen. Data for the sgs1 mgt1 strain (AID 161);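 further: 0% = growth of cultures given vehicle only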; conditions: S. cerevisiae sgs1 mgt1 strain, active compounds read high
# Procedure, shortened: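 Mutant yeast exposed to compound; growth scored against vehicle-only wells.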
# [11] = NCI Yeast Anticancer Drug Screen. Data for the CLN2oe strain (AID 163);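 further: 0% = growth of vehicle-only control cultures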; conditions: S. cerevisiae CLN2oe strain, active compounds read high
# Procedure, shortened: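 Growth of a genetically modified yeast strain is measured after compound exposure and compared with cultures given vehicle alone.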
# [12] = NCI Yeast Anticancer Drug Screen. Data for the cln2 rad14 strain (AID 165);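 further: 0% = growth equal to vehicle treated cultures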; conditions: S. cerevisiae cln2 rad14 strain, active compounds read high
# Procedure, shortened: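 Compounds are applied to the cln2 rad14 yeast strain, and growth is then compared with that of vehicle-treated cultures to give inhibition.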
# [13] = NCI Yeast Anticancer Drug Screen. Data for the bub3 strain (AID 167); conditions: S. cerevisiae bub3 mutant strain, active compounds read high
# Procedure, shortened: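 Whole-cell yeast assay. The mutant strain was incubated with compounds, and growth inhibition was determined by comparison with vehicle-treated cells.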
# [14] = NCI Yeast Anticancer Drug Screen. Data for the wt2 strain (AID 169);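 further: 0% = growth of vehicle-treated yeast cultures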; conditions: S. cerevisiae wt2 strain growth inhibition, active compounds read high
# Procedure, shortened: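 This strain belongs to a panel of yeast strains with defined genetic alterations in DNA damage repair or cell cycle control. Compounds are applied, and growth inhibition is measured against vehicle-treated cultures.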
# [15] = NCI Yeast Anticancer Drug Screen. Data for the sgs1 strain (AID 173);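 further: 0% = growth of vehicle-only control cultures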; conditions: S. cerevisiae sgs1 mutant, active compounds read high
# Procedure, shortened: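 Growth of a yeast strain bearing a defined genetic alteration is measured after compound treatment. Inhibition is expressed relative to vehicle-only controls.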
# [16] = at 5.0 µM (retest, dose inferred, filed as 0.5)
# [17] = at 50.0 µM (retest, dose inferred, filed as 5.0)
structure (smiles),measurement,setting,value
CCCCCCCCCC(=O)N(CCC)CCC,growth inhibition,[1]; at 1.2 µM,2%
same,growth inhibition,[1]; at 3.7 µM,-15%
same,growth inhibition,[1]; at 11.0 µM,-13%
same,growth inhibition,[1]; at 33.0 µM,41%
same,growth inhibition,[1]; at 100.0 µM,96% (active)
same,growth inhibition,[2]; [16],99% (active)
same,growth inhibition,[2]; [17],99% (active)
same,growth inhibition,[2]; at 50.0 µM,90.3% (active)
same,growth inhibition,[3]; at 1.2 µM,15%
same,growth inhibition,[3]; at 3.7 µM,21%
same,growth inhibition,[3]; at 11.0 µM,15%
same,growth inhibition,[3]; at 33.0 µM,68%
same,growth inhibition,[3]; at 100.0 µM,98% (active)
Cc1cc(C)c2[s+]snc2c1,growth inhibition,[4]; at 1.2 µM,-36%
same,growth inhibition,[4]; at 3.7 µM,1%
same,growth inhibition,[4]; at 11.0 µM,1%
same,growth inhibition,[4]; at 33.0 µM,9%
same,growth inhibition,[4]; at 100.0 µM,26%
same,growth inhibition,[5]; at 1.2 µM,1%
same,growth inhibition,[5]; at 3.7 µM,5%
same,growth inhibition,[5]; at 11.0 µM,5%
same,growth inhibition,[5]; at 33.0 µM,20%
same,growth inhibition,[5]; at 100.0 µM,80% (active)
same,growth inhibition,[6]; at 1.2 µM,1%
same,growth inhibition,[6]; at 3.7 µM,3%
same,growth inhibition,[6]; at 11.0 µM,6%
same,growth inhibition,[6]; at 33.0 µM,12%
same,growth inhibition,[6]; at 100.0 µM,23%
same,growth inhibition,[7]; at 1.2 µM,0%
same,growth inhibition,[7]; at 3.7 µM,1%
same,growth inhibition,[7]; [16],-5%
same,growth inhibition,[7]; at 11.0 µM,3%
same,growth inhibition,[7]; at 33.0 µM,9%
same,growth inhibition,[7]; [17],23%
same,growth inhibition,[7]; at 50.0 µM,50.5%
same,growth inhibition,[7]; at 100.0 µM,20%
same,growth inhibition,[8]; at 1.2 µM,-3%
same,growth inhibition,[8]; at 3.7 µM,-5%
same,growth inhibition,[8]; [16],-6%
same,growth inhibition,[8]; at 11.0 µM,-3%
same,growth inhibition,[8]; at 33.0 µM,10%
same,growth inhibition,[8]; [17],68%
same,growth inhibition,[8]; at 50.0 µM,50.2%
same,growth inhibition,[8]; at 100.0 µM,29%
same,growth inhibition,[9]; at 1.2 µM,2%
same,growth inhibition,[9]; at 3.7 µM,4%
same,growth inhibition,[9]; at 11.0 µM,5%
same,growth inhibition,[9]; at 33.0 µM,9%
same,growth inhibition,[9]; at 100.0 µM,21%
same,growth inhibition,[10]; [16],-1%
same,growth inhibition,[10]; [17],31%
same,growth inhibition,[10]; at 50.0 µM,79% (active)
same,growth inhibition,[11]; at 1.2 µM,-7%
same,growth inhibition,[11]; at 3.7 µM,-7%
same,growth inhibition,[11]; at 11.0 µM,-4%
same,growth inhibition,[11]; at 33.0 µM,-1%
same,growth inhibition,[11]; at 100.0 µM,17%
same,growth inhibition,[12]; [16],-19%
same,growth inhibition,[12]; [17],19%
same,growth inhibition,[12]; at 50.0 µM,33.1%
same,growth inhibition,[13]; at 1.2 µM,-4%
same,growth inhibition,[13]; at 3.7 µM,-4%
same,growth inhibition,[13]; [16],-5%
same,growth inhibition,[13]; at 11.0 µM,-5%
same,growth inhibition,[13]; at 33.0 µM,1%
same,growth inhibition,[13]; [17],61%
same,growth inhibition,[13]; at 50.0 µM,52%
same,growth inhibition,[13]; at 100.0 µM,30%
same,growth inhibition,[14]; at 1.2 µM,-2%
same,growth inhibition,[14]; at 3.7 µM,1%
same,growth inhibition,[14]; at 11.0 µM,3%
same,growth inhibition,[14]; at 33.0 µM,7%
same,growth inhibition,[14]; at 100.0 µM,30%
same,growth inhibition,[15]; at 1.2 µM,4%
same,growth inhibition,[15]; at 3.7 µM,7%
same,growth inhibition,[15]; at 11.0 µM,8%
same,growth inhibition,[15]; at 33.0 µM,17%
same,growth inhibition,[15]; at 100.0 µM,36%
same,growth inhibition,[2]; [16],2%
same,growth inhibition,[2]; [17],34%
same,growth inhibition,[2]; at 50.0 µM,76% (active)
same,growth inhibition,[3]; at 1.2 µM,7%
same,growth inhibition,[3]; at 3.7 µM,9%
same,growth inhibition,[3]; at 11.0 µM,6%
same,growth inhibition,[3]; at 33.0 µM,27%
same,growth inhibition,[3]; at 100.0 µM,49%
